Laboratory results as given in PubChem BioAssay AID488835 (Broad Institute, 2010).
Screen size: about 1,400 compounds; about 140 (10%) were called active.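 Rule for the calls: active = Half-maximal inhibitory dose from the fit at or below ten times the top valid tested dose; inconclusive = Invalid fit, or flat curve showing 30 to 70% inhibition; inactive = the rest.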 These entries were drawn from the full list. Measured potencies and affinities stand elsewhere.

Molecular target: Lysine-specific demethylase 4C (Homo sapiens) (UniProt Q9H3R0)
Assay: GASC-1 (JMJD2C) histone demethylase inhibitors, dose response, biochemical, DELFIA europium, cherry-picked samples (AID 488835);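 note: signal is the H3K9me2 demethylation product detected by a dimethyl-specific antibody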
Conditions: GST-JMJD2C(1-420), H3K9me3 demethylation; series mostly up to 6 µM

Sequence of Lysine-specific demethylase 4C (Homo sapiens) (Q9H3R0 1-420 limits assumed): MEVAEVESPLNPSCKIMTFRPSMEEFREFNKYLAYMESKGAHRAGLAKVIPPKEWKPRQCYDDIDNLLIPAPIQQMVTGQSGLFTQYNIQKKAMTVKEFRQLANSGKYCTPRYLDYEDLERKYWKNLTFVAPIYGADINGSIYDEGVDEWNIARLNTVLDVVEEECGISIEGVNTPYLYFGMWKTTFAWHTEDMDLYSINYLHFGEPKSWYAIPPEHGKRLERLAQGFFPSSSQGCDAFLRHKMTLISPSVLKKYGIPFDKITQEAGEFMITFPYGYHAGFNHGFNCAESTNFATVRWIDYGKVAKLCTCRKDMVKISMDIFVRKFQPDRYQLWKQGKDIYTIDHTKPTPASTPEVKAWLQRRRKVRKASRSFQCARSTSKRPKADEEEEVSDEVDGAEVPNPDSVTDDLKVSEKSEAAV

outcome, inactive:
O=C(CNC(=O)c1ccc(S(=O)(=O)N2CCCC2)cc1)N/N=C/c1ccccc1, C[C@H](CO)N1C[C@H](C)[C@@H](CN(C)C(=O)Nc2ccc3c(c2)OCO3)Oc2c(NS(=O)(=O)c3ccc(F)cc3)cccc2C1=O, Cc1cc(C(=O)Nc2sc3c(c2C#N)CCC(C)C3)no1 (configuration not stated), COc1ccc(/C(C)=N/Nc2nccnc2Cl)cc1, CNC[C@@H]1Oc2ccc(NC(=O)Nc3cccc4ccccc34)cc2C(=O)N([C@@H](C)CO)C[C@@H]1C, COc1ccc(NC(=O)N(C)C[C@H]2Oc3c(NC(=O)C4CCCCC4)cccc3C(=O)N([C@H](C)CO)C[C@@H]2C)cc1, CC(=O)N/C(=C\c1ccccc1)C(=O)OCC(=O)NC1CCCC1, Cc1ccc(S(=O)(=O)N2[C@@H](c3ccc(Cl)c(Cl)c3)C(C(=O)O)=C[C@H]2C(C)(C)C)cc1, NC(=O)C1CCN(c2nc(-c3ccccc3Br)cs2)CC1, CC(NC(=O)CCC(=O)c1ccc(F)cc1)C1CC2CCC1C2 (configuration not stated), Cc1ccc(S(=O)(=O)N2CCOC2CNC(=O)C(=O)NCCc2ccc(S(N)(=O)=O)cc2)cc1 (configuration not stated), Cn1c(=O)[nH]c(=O)c2c1nc(N1CCc3ccccc3C1)n2CCSc1nc2ccccc2s1, CC[C@H]1CCCCc2ccccc2[C@@H](C(=O)C[C@@H](O)CC(C)=O)OC1=O, Cn1c(=O)c2c(nc(NC3CCCCC3)n2Cc2ccccc2)n(C)c1=O, CCOc1ccc2nc(NC(=O)CS(=O)(=O)c3ccc(C)cc3)sc2c1, CC[C@@H]1C=C(C(=O)O)[C@H](c2ccc(C)cc2)N1S(=O)(=O)c1ccc(C)cc1, CCc1ccc([C@@H]2CC=C(C(=O)O)[C@H](c3ccc(Br)cc3)N2S(=O)(=O)c2ccc(C)cc2)cc1, O=C(CSc1ncccn1)NCc1ccc(F)cc1, C[C@H](CO)N1C[C@H](C)[C@H](CN(C)Cc2ccc(Oc3ccccc3)cc2)Oc2ccc(NC(=O)Nc3cccc4ccccc34)cc2CC1=O, COc1ccc(N2CCN(C(=O)Cn3nnc(-c4ccc(N(C)C)cc4)n3)CC2)cc1, Cc1nn(Cc2ccc([N+](=O)[O-])cc2)c(=O)n1-c1cccc(Cl)c1, O=C(c1oc(=O)c2ccccc2c1-c1ccccc1)N1CCOCC1, O=C(Nc1ccccc1)Nc1ccc(S(=O)(=O)N2CCCCC2)cc1, O=C(CSc1ncccn1)Nc1ccc(S(=O)(=O)N2CCCCC2)cc1, Cc1noc(C)c1NC(=O)Nc1cccc2c1O[C@H](CN(C)S(=O)(=O)c1cccs1)[C@@H](C)CN([C@H](C)CO)C2=O, COC(=O)c1cc(OC)c(OC)cc1NC(=O)Cn1nnc(-c2ccccc2Cl)n1, CC12CN3CC(C)(CN(C1)C3c1ccc3ccccc3c1O)C2=O (configuration not stated), COc1ccc2c(C(=O)NCCCCO)c(-c3ccc(S(C)(=O)=O)cc3)sc2c1, C#CC[N+]1(CC#Cc2ccc(C#CC[N+]3(CC#C)CCOCC3)cc2)CCOCC1, CSc1nc(N2CCN(C)CC2)c2c(c1C#N)CC(C)(C)OC2, Cc1ccc(NC(=O)CSc2ncccn2)c([N+](=O)[O-])c1, C=CCN(C(=O)Nc1ccccc1)C1CC(=O)N(c2ccc(OC)cc2)C1=O (configuration not stated), Nc1nnc(SC2CC(=O)N(c3ccccc3)C2=O)s1 (configuration not stated), Cc1nnc2c(N3CCN(C(=O)c4ccco4)CC3)nc3ccccc3n12, Cc1c(C(=O)Nc2ccc3c(c2)OCO3)sc2ncn(CC(=O)N3CC(C)CC(C)C3)c(=O)c12 (configuration not stated), O=C(Nc1nc2c(s1)C(=O)CCC2)c1ccccc1, CCCN1C(=O)c2ccc(C(=O)Nc3cc(C)ccc3O)cc2C1=O, C[C@H](CO)N1C[C@H](C)[C@@H](CN(C)S(=O)(=O)c2cn(C)cn2)Oc2ccc(NC(=O)C3CC3)cc2C1=O, C[C@H](CO)N1C[C@H](C)[C@H](CN(C)S(=O)(=O)c2ccccc2)Oc2c(NS(C)(=O)=O)cccc2C1=O, COC(=O)c1c(-c2cccs2)csc1NC(=O)CN1CCOCC1, Cc1nc2ccccn2c1C(=O)NCCCN1CCOCC1, O=C(NCCCN1CCOCC1)c1cccc(S(=O)(=O)N2CCc3ccccc3C2)c1, Cc1ccc(S(=O)(=O)N2CCOCC2)cc1NC(=O)COC(=O)c1cc(=O)[nH]c2ccccc12, Cc1c(C(=O)NCc2cccs2)oc2ccccc12, Cc1cc(NC(=O)COc2ncnc3sc(C)c(C)c23)no1, Cn1c(SCC(=O)Nc2cc(S(=O)(=O)N3CCOCC3)ccc2N2CCOCC2)nnc1-c1ccncc1, Cc1ccccc1C(=O)OCCCN=C1NS(=O)(=O)c2ccccc21, O=C(CCc1ccc(S(=O)(=O)NCc2ccccc2)cc1)NCc1ccc2c(c1)OCO2, Cc1noc(C)c1S(=O)(=O)N(C)C[C@H]1Oc2c(NC(=O)Nc3ccccc3)cccc2C(=O)N([C@H](C)CO)C[C@@H]1C, O=C(NN=C1CCCCCCCCCCC1)c1cccc(S(=O)(=O)N2CCOCC2)c1, O=C(CC1NC(=O)NC1=O)Nc1ccccc1 (configuration not stated), Cc1nnnn1/C(=C\c1ccccc1)C(=O)OCC(=O)NC(C)(C)C, COc1ccc(S(=O)(=O)Nc2ccc3c(c2)C(=O)N([C@H](C)CO)C[C@H](C)[C@H](CN(C)Cc2ccc(C(=O)O)cc2)O3)cc1, Cc1noc(C)c1NC(=O)N(C)C[C@H]1Oc2ccc(NC(=O)Cn3cnnn3)cc2C(=O)N([C@H](C)CO)C[C@@H]1C, Oc1cc(O)cc(/C=C/c2ccc(O)c(O)c2)c1, CC(=O)OCC1OC(OC2C[C@]3(C)C(CC(O)C4C([C@](C)(CCC=C(C)C)OC5OC(CO)C(O)C(O)C5O)CC[C@]43C)[C@@]3(C)CCC(O)C(C)(C)C23)C(O[C@@H]2OC(C)C(O)C(O)C2O)C(O)C1O (some centres not stated), N=C1C(c2nc3ccccc3s2)=C(O)CN1Cc1ccccc1, CN(C(=O)c1ccccn1)c1nnc(-c2ccccn2)s1, Nc1ccc2oc(-c3ccccn3)nc2c1, O=C(N/N=C/c1nn(-c2ccccc2)cc1-c1ccccc1)c1ccncc1, CCCC(=O)Nc1ccc(C(=O)NCC2CCCO2)cc1 (configuration not stated), CS(=O)(=O)N(CCc1ccccc1)CC(=O)NCC1CCCO1 (configuration not stated), Cc1cc(C)n(-c2nnc(C)n2/N=C/c2ccco2)n1, O=C(O)c1cc2cc(Cl)ccc2oc1=O, O=C(CSc1nc2ccccc2c(=O)n1Cc1ccccc1)NCc1ccco1, CCOC(=O)Cn1c(=O)cnc2ccccc21, O=[N+]([O-])c1ccccc1/C=C/C=N/n1c(-c2ccc(Cl)cc2)n[nH]c1=S, CC(C)(C)n1ncc2c(=O)n(Cc3ccccc3Br)cnc21, O=C(OCC(=O)N1CCCC1)c1ccc(S(=O)(=O)Nc2ccccc2)cc1, CCN(CC)c1ccc(C(=O)OCC(=O)N2CCCC2)cc1, C[C@H](CO)N1C[C@H](C)[C@@H](CN(C)C(=O)NC2CCCCC2)Oc2c(NC(=O)c3ccncc3)cccc2C1=O, CCC(=O)N1c2ccc(S(=O)(=O)CCC(=O)NCCC3=CCCCC3)cc2CC1C (configuration not stated), Brc1ccc(-c2csc(N3CCc4ccccc4C3)n2)cc1, COc1ccc(-n2c(C)cc(/C=N/Nc3nnc(C)n3N)c2C)cc1, O=C(N/N=C/c1ccc([N+](=O)[O-])o1)c1cn(-c2ccccc2)nc1-c1ccc(F)cc1, Cc1cccc(C)c1NC(=S)NN(Cc1ccccc1)c1ccccc1, CCN(CC)CCCOc1ccc(C)cc1Br, O=C(C1CCC1)N(CCc1ccccc1)Cc1nc2ccccc2c(=O)[nH]1, COc1ccc(NC(=S)N2CCC(C(=O)N3CCCCCC3)CC2)cc1, O=C(Nc1ccc(Cl)cc1)N1CCN(c2ccccc2)CC1, COc1ccc(C(C(C(=O)c2ccco2)N2CCOCC2)N2CCOCC2)cc1 (configuration not stated), CCN1C(=O)C(C(=O)Nc2ccc(OC)cc2)C2CC1(C)Oc1ccccc12 (configuration not stated), COc1ccc(CC(=O)Nc2ccc(S(=O)(=O)N(C)C)cc2)cc1OC, Cc1onc(-c2c(F)cccc2Cl)c1C(=O)N1CCN(S(C)(=O)=O)CC1, N/C(=N\OC(=O)COc1cc(Cl)c(Cl)cc1Cl)c1ccncc1, CN(C)S(=O)(=O)c1cccc(NC(=S)NCc2ccc3c(c2)OCO3)c1, C=CCNC(=S)Nc1ccc(N2CCOCC2)c(S(=O)(=O)Nc2ccccc2Cl)c1, O=C(NCc1cccc(F)c1)C1CCN(S(=O)(=O)Cc2ccccc2)CC1, COc1ccc(S(=O)(=O)N2CCC(C(=O)N3CCc4ccccc4C3)CC2)cc1, COc1ccc(C2CC(=O)C=C(NNS(=O)(=O)c3ccc(C)cc3)C2)cc1 (configuration not stated), COCCn1nnnc1C(C(C)C)N1CCCC(C)C1 (configuration not stated), CCc1ccc(S(=O)(=O)Nc2nnc(N)s2)cc1, COc1ccc(NS(=O)(=O)c2cccc(C(=O)OCC(=O)Nc3cc(C)on3)c2)cc1, O=C(NCCNc1ccc([N+](=O)[O-])cc1C(F)(F)F)c1ccccc1, COC(=O)COc1ccc(S(=O)(=O)N2CCOCC2)cc1C, COc1ccccc1C(c1nnnn1Cc1ccccc1)N1CCN(C2CCCC2)CC1 (configuration not stated), C/C=C(\C)c1nnc(NC(=O)C(C)C)s1
